Test results published in PubChem BioAssay (Tox21).
Inconclusive results are not listed. A call without a number means that no potency is given here. The source made the active and inactive calls. Calls come from the whole dose curve; as a rule, active = well fitted cell-killing curve with a large enough effect in the repeat runs; inconclusive = weak or mixed curves, or effect the other way; inactive = no such curve, though single readings can be large or run the other way.
Potency is the fitted concentration of half-maximal effect.

Test: Caspase-3/7 induction in CHO-K1 cells by small molecules, qHTS cell viability counter screen (AID 1346979); note: nearly all actives have a fitted effect of over 35% in size
Conditions: CellTiter-Fluor fluorescence, 17 h; series mostly up to 92.4 µM
Description: National Center for Advancing Translational Sciences [NCATS]
NIH Chemical Genomics Center [NCGC]
U.S. Environmental Protection Agency [EPA]
National Institutes of Environmental Health Sciences [NIEHS]
National Toxicology Program [NTP]
U.S. Food and Drug Administration [FDA]
Apoptosis is a process of programmed cell death and plays a central role in the development of multicellular organisms. It is a highly regulated process and induces cell death by activating caspases, which are the members of cysteine aspartic acid-specific protease (caspase) family. Caspases involved in apoptosis are classified by their mechanism of action as initiator caspases (caspase-2, -8, -9 and -10) and executioner caspases (caspase-3, -6, and -7). Inhibition of apoptosis results in number of cancers, autoimmune diseases, inflammatory diseases and viral infection. To identify small molecule compounds that induce apoptosis, a homogeneous, luminescent Caspase-Glo 3/7 assay was used. Wild type CHO-K1 cells were used to screen Tox21 libraries for identifying caspase-3/7 activity inducers. Also cytotoxicity of the compounds was tested in parallel by measuring the cell viability using CellTiter-Fluor assay system in the same wells.
Tox21 Assay Protocol Summary:
CHO-K1 cells were dispensed at 1,500 per well in 5uL of culture medium into white solid bottom 1536-well plates (Corning Life Sciences, Corning, NY) using a Multidrop Combi (Thermo Scientific, Waltham, MA) dispenser. The assay plates were incubated at 37 C and 5% CO2 for 5hr, and then 23nL of compounds dissolved in DMSO and positive control were transferred using a Pintool station (Wako, San Diego, CA). The assay plates were incubated at 37C and 5% CO2 for 17hr. For cytotoxicity read, after 16hr incubation at 37C, 1uL CellTiter-Fluor reagent (Promega Corporation, Madison, WI) was added to each well of the assay plates using Flying Reagent Dispenser (FRD, Aurora Discovery, San Diego, CA). After 1hr incubation at 37C and 5% CO2, the fluorescence signal was quantified using a ViewLux plate reader (PerkinElmer, Shelton, CT).
For C[N+]1(C)[C@@H]2CC(OC(=O)[C@H](CO)c3ccccc3)C[C@H]1[C@@H]1O[C@@H]12 (stereo not given in full), the Potency was “inactive”.
In the case of CO[Si](C)(OC)c1ccccc1, the Potency is reported as “inactive”.
For Clc1cc(Cl)c(Cl)nc1Cl, the Potency was “inactive”.
In the case of COc1cc(-c2ccc(=O)[nH]n2)ccc1OC(F)F, the Potency is reported as “inactive”.
For C[N+]12CCC(CC1)C(OC(=O)C(O)(c1ccccc1)c1ccccc1)C2 (stereo not given), the Potency was “inactive”.
In the case of Cc1ccc(-c2ccccc2C#N)cc1, the Potency is reported as “inactive”.
With OCCCCCO the Potency was “inactive”.
In the case of CCCCOCCOC(=O)COc1cc(Cl)c(Cl)cc1Cl, the Potency is reported as “inactive”.
With CC(C)(C)C(=O)c1ccccc1 the Potency was “inactive”.
In the case of c1ccc2sc(SN3CCOCC3)nc2c1, the Potency is reported as “inactive”.
For CCO[Si](OCC)(OCC)c1ccccc1, the Potency was “inactive”.
In the case of N[C@@H](CCC(=O)O)C(=O)O, the Potency is reported as “inactive”.
In the case of Cc1ncc([C@@H](CCCCCCc2ccc3c(n2)NCCC3)CC(=O)O)cn1, the Potency is reported as 38.6 µM (active).
In the case of CN(C)CCCCCCN(C)C, the Potency is reported as “inactive”.
In the case of O=C(O)Cc1csc(-c2ccc(Cl)cc2)n1, the Potency is reported as “inactive”.
For O=C(O)CNC(=O)c1ccccc1, the Potency was “inactive”.
For CC(=O)Nc1ccc(OCC(O)CNC(C)C)cc1 (stereo not given), the Potency was “inactive”.
In the case of O=Cc1cccc(Br)c1, the Potency is reported as “inactive”.
For O=C1NC(=O)C2CC=CCC12 (stereo not given), the Potency was “inactive”.
For COCCOC[C@H](CC1(C(=O)NC2CCC(C(=O)O)CC2)CCCC1)C(=O)Oc1ccc2c(c1)CCC2 (stereo not given in full), the Potency was 54.5 µM (active).
For O=S(=O)(O)c1cc(O)c(O)c(S(=O)(=O)O)c1, the Potency was “inactive”.
For CN1CC(=O)N/C1=N/C(=O)Nc1cccc(Cl)c1, the Potency was “inactive”.
With CCCCN1C=CN(C)C1 the activity change, negative = cytotoxicity was 5.38% [at 19 µM] (inactive).
In the case of Cc1cccc(C)c1NC(=O)CC12CCCN1CCC2, the Potency is reported as “inactive”.
For Nc1ccn([C@@H]2O[C@H](CO)[C@@H](O)C2O)c(=O)n1 (stereo not given in full), the Potency was “inactive”.
In the case of CCC(C)(CN(C)C)OC(=O)c1ccccc1 (stereo not given), the Potency is reported as “inactive”.
With CCN1CCOCC1 the Potency was “inactive”.
With CCCc1ncc(C[n+]2ccccc2C)c(N)n1 the Potency was “inactive”.
In the case of Cc1ccc(C(=O)Nc2ccc(S(=O)(=O)O)c3cc(S(=O)(=O)O)cc(S(=O)(=O)O)c23)cc1NC(=O)c1cccc(NC(=O)Nc2cccc(C(=O)Nc3cc(C(=O)Nc4ccc(S(=O)(=O)O)c5cc(S(=O)(=O)O)cc(S(=O)(=O)O)c45)ccc3C)c2)c1, the Potency is reported as “inactive”.
For CC1=NN(c2cccc(S(=O)(=O)O)c2)C(=O)C1, the Potency was “inactive”.
In the case of NCCCC[C@H](N[C@@H](CCc1ccccc1)C(=O)O)C(=O)N1CCC[C@H]1C(=O)O, the Potency is reported as “inactive”.
For CC(C)(C)OC(=O)c1cccc(N)c1, the Potency was “inactive”.
With FB(F)F the Potency was “inactive”.
For CC(C)NNC(=O)c1ccncc1, the Potency was “inactive”.
For CC(CC=O)CC(C)(C)C (stereo not given), the Potency was “inactive”.
For NO, the Potency was “inactive”.
For NC(=O)N[C@@H](CCC(=O)O)C(=O)O, the Potency was “inactive”.
With CCCCCC(=O)OCCc1ccccc1 the Potency was “inactive”.
In the case of [K+], the Potency is reported as “inactive”.
For CC(=O)O[C@@]12CO[C@@H]1C[C@H](O)[C@@]1(C)C(=O)[C@H](O)C3=C(C)[C@@H](OC(=O)[C@H](O)[C@@H](NC(=O)OC(C)(C)C)c4ccccc4)C[C@@](O)([C@@H](OC(=O)c4ccccc4)[C@H]21)C3(C)C, the Potency was 11.9 µM (active).
